In the supplement of paper PMC6555819:

How the values were obtained:
Assay in all cases: PBM binding z-score (relative to random genomic background probes); higher = stronger binding; sequences stand for … in GC…GCGATTGACAGCGTAGAATGAAGG
[1] = tested on: FXR:RXRa (NR concentration 270 nM, RXRa partner concentration 90 nM)
Procedure, shortened: (§1)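 Custom Agilent 4×180K protein-binding microarrays carried double-stranded probes, each with a 34-nt variable region. These regions held direct-repeat seeds, single-nucleotide variants, half-site ablations and random human genomic background sequences. Ligand-free nuclear receptor dimers were incubated on the arrays for 1 h, antibodies against each partner (one per run) detected binding, and scanned fluorescence was regression-normalized. Binding z-scores take the random background probes as reference.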

[2] = tested on: LXRa:RXRa (NR concentration 270 nM, RXRa partner concentration 90 nM)
Procedure, shortened: as §1

[3] = tested on: LXRa homodimer (NR concentration 270 nM)
Procedure, shortened: as §1

[4] = tested on: LXRb:RXRa (NR concentration 270 nM, RXRa partner concentration 90 nM)
Procedure, shortened: as §1

[5] = tested on: LXRb homodimer (NR concentration 270 nM)
Procedure, shortened: as §1

[6] = tested on: PPARa:RXRa (NR concentration 270 nM, RXRa partner concentration 90 nM)
Procedure, shortened: as §1

[7] = tested on: PPARg:RXRa (NR concentration 180 nM, RXRa partner concentration 90 nM)
Procedure, shortened: as §1

[8] = tested on: PPARg:RXRa 270nM:90nM, anti-RXR (NR concentration 270 nM, RXRa partner concentration 90 nM)
Procedure, shortened: as §1

[9] = tested on: PPARg:RXRa 30nM:10nM, anti-RXR (NR concentration 30 nM, RXRa partner concentration 10 nM)
Procedure, shortened: as §1

[10] = tested on: PPARg:RXRa 90nM:30nM, anti-RXR (NR concentration 90 nM, RXRa partner concentration 30 nM)
Procedure, shortened: as §1

Sequence	PBM binding z-score [1]	PBM binding z-score [2]	PBM binding z-score [3]	PBM binding z-score [4]	PBM binding z-score [5]	PBM binding z-score [6]	PBM binding z-score [7]	PBM binding z-score [8]	PBM binding z-score [9]	PBM binding z-score [10]
ATCGAAAGGTCGTGAGGTGAGTATACAGAAAGGC	5.57	4.25	0.175	3.13	0.435	4.95	4.06	4.39	1.92	3.28
CTCGAAAGGTCGGTTGAGGTGAGGATACGGATAA	3.07	1.84	-0.0492	1.43	-0.104	2.68	0.677	1.09	0.294	1.02
CCGACTGGCGCATAAGGTTACCATAAGCCAGCCC	0.387	1.91	-0.184	0.848	-0.921	0.659	0.557	0.0532	-0.553	-0.235
CCTTACGGCTCACTCCAGGTTATAGCATCGGAGT	0.29	0.942	1.31	0.0567	0.303	-0.0224	0.265	-0.277	0.181	-0.238
CGAACTAGGCCATCCAGGACAGTGAATACATTGA	-0.177	-0.379	-0.0398	-0.306	-0.512	1.64	2.39	1.71	0.404	1.19
CCTAGTTGCTCAGGAGGTCACACACCGGATATGA	3.45	3.66	2.47	3.74	0.953	4.23	1.96	2.65	0.83	1.79
CCTTACGGGTCACTGACAGGTTAAAGCATTTGGA	5.65	4.59	0.409	3.69	-0.38	5.05	4.6	4.5	1.97	3.25
ACTTACGGGTCAACGAGGTGATAGCACGCGTATA	6.81	4.17	0.0422	3.7	0.296	5.53	5.36	5	2.26	4.11
ATATGTAGGTTACATCCGGGGCATTCAGGCTATG	0.427	2.23	0.412	1.16	1.07	3.19	5.17	4.28	1.77	3.18
AGAATGAGGTTATACGTAGATCCGGGAAGAAAGT	1.84	1.4	-0.0656	1.27	-0.0516	3.09	1.65	2.1	0.93	1.68
CATACAGGGTCAGCTCGGCCAGAGTAGGGACGGC	4.13	2.91	-0.117	2.06	0.463	3.97	2.99	2.64	0.565	1.72
CCTACTGGGCCTTTCAGAGGTCATTGATCATATG	2.73	4.97	8.02	3.71	0.477	3.35	0.785	2.22	0.333	1.2
ATCGAAAGCTCGACGAGGTGAGTATACACCGTTT	-0.406	-0.524	-0.742	-0.456	-0.163	-0.348	0.614	-0.448	0.105	-0.367
ACTAGCAGGCCAAGCTTGGGTCACTCAAACAAAG	-0.0796	0.111	-0.692	0.455	-0.932	1.22	0.00964	0.21	-0.684	-0.194
GCTCGGAGGACAAGGTTAGAGCTTTGTCCGTAGA	-0.181	-0.186	-1.07	-0.329	-0.89	0.169	-0.843	0.0367	-1.07	-0.395
CAAACTAGGTCAAAGGTCAAATTCGAGCCAACCA	8.57	7.2	6.34	7.43	4	7.66	14.1	11.5	12.7	14
CCTACTGAGCCAAAGGTCATTGATTCCAATGCTC	5.45	5.55	4.66	5.13	2.18	5.53	8.72	8.74	7.32	9.2
CCTTACGGGTCACTCCAGGTTATAGCTTCGGAGT	5.46	7.43	1.7	4.64	0.284	4.05	3.22	3.66	1	2.17
CGTCCAAGGTCAATGCTAGGTCAGGGAAAGCATT	6.82	5.42	2.86	4.1	0.919	5.17	4.49	4.52	1.47	3.37
TTGCCTAGGTCATTCAGGGGCCAGTATAGAAAGC	5.14	3.97	0.809	2.93	0.902	3.51	2.07	2.24	0.187	1.52
TGTCAAAGTTCAAAGGTAACGCAAGTATCCACAC	7.39	6.39	4.52	4.83	1.75	6.18	9.31	8.11	5.51	7.89
AGAACGAGGGCACGCTGAGGTGATAGCAGAGTAG	1.52	0.73	-0.584	0.0618	-1	2.18	2.3	2.19	0.193	1.29
CCTACTGGGCCATGAGGTCATTGATATCAACGTT	3.57	2.77	1.87	3.24	-0.168	4.19	4.59	4.66	2.55	4.53
ATACCAAGGTGATCGTCAGGTCGTTGATACTAAC	1.07	0.928	0.311	0.454	-0.244	0.892	0.38	0.265	0.184	0.227
